Usually viability stands for a read-out of living cells in per cent, often relative to untreated cells.

A short description of the assay: reversal of MRP1-mediated doxorubicin resistance, pilot screen, H69AR cells, doxorubicin co-treatment (AID 601). The note with it: H69AR cells, CellTiter-Glo, 72 h; compound alone cytotoxicity; at 10 µM.
`COc1ccc(C(=O)Nn2c(SCC(=O)NCC3CCCO3)nc3ccccc3c2=O)cc1` (stereo not given): the viability amounted to 83.8%.

Take `COc1ccc(Cc2nnc3n2N=C(c2cc4ccccc4o2)CS3)cc1OC`: the viability amounted to 35%. As for `CC1(C)OC(=O)N(c2cccnc2)C1(C)O` (stereo not given), the figure is 91.5%; as for `O=c1/c(=C/c2ccco2)sc2nc(-c3ccccc3Br)nn12`, 92.4%. As for `CC1Cc2ccccc2N1C(=O)CSc1nc2ccccc2n1CC(=O)N1CCOCC1` (stereo not given), the figure is 97.8%; as for `Cc1oc(-c2ccccc2F)nc1CS(=O)(=O)CC(=O)N1CCCCCC1`, 100%; as for `O=C(NCc1cccnc1)c1ccc(Cl)c(Cl)c1`, 96.8%.

As for `COc1cccc(C(=O)Nc2ccc(NC(C)=O)cn2)c1`, the viability was 106%. As for `CCN(C(=O)CN1CCN(c2ccccc2OC)CC1)c1c(N)n(Cc2ccccc2)c(=O)[nH]c1=O`, the figure is 100%; as for `CCOC(=O)n1c(SCC(=O)N(CC)CC)nc2ccccc21`, 101%.

Turning to `CCOC(=O)C1CCN(c2c(NC3CCCCCCC3)c(=O)c2=O)CC1`, the viability is 79.7%. As for `CCOC(=O)NC(=O)CSc1nnnn1-c1ccc(Cl)cc1`, the figure is 106%.

As for `COc1cccc(-n2c(C)nc3c(cnn3-c3ccc(Cl)cc3)c2=O)c1`, the viability stood at 76.3%. As for `CN(CC(O)COCc1cccs1)C1CCCCC1` (stereo not given), the figure is 106%; as for `O=C(O)CSc1ccc2ccccc2n1`, 90%; as for `CN(C)Cc1c(O)ccc2oc(Cc3ccccc3)cc12`, 91%.

With `COC(=O)c1[nH]c(C)c(/C(O)=C2\C(=O)C(=O)N(CCN(C)C)C2c2ccccc2OC)c1C` (stereo not given), the viability stood at 84.3%. As for `CC1(C)Cc2c(sc3c2c(=N)n(Cc2ccco2)c(=O)n3Cc2ccccc2)CO1`, the figure is 71.9%; as for `CCn1nnnc1SCC(=O)N1CCOCC1`, 97.6%.

Take `CN(C)c1ccc(C=Nc2ccc(N(C)C)cc2)cc1`: the viability was 70.4%. Take `CCCC(=O)Nc1ccc(OCC(=O)OC)cc1`: the viability turned out to be 98.9%.

With `CCn1cc(C(=O)NCCN(C)CCc2ccccc2)c(=O)c2cc(S(=O)(=O)N(C)C)ccc21`, the viability was 81.2%. `COc1cccc(-c2cc(C(=O)N3CCCc4ccccc43)no2)c1`: the viability turned out to be 92.4%. As for `O=C(Cn1c(NCCO)nc2ccccc21)c1ccccc1`, the figure is 104%.

As to `CCOC(=O)N1CCC(N2C(=O)c3ccccc3C2Nc2cccnc2)CC1` (stereo not given), the viability worked out at 85.7%.

On to `CCCCCCNS(=O)(=O)c1ccc(Cl)s1`, for which the viability was 89.1%. As for `COC(=O)c1cc(=O)n2c(-c3ccc(OC)cc3)csc2n1`, the viability was determined as 92.6%. For `COC(=O)/C=c1/s/c(=C(/C#N)C(=O)N2CCOCC2)n(-c2ccccc2)c1=O`, the viability was found to be 88.8%. As for `CCOc1ccc2[nH]cc(C(=O)N3CCN(CC)CC3)c(=O)c2c1`, the figure is 89.6%; as for `CCCCN(CCCNC(=O)C1CCN(S(=O)(=O)CC)CC1)c1ccccc1`, 96.6%. As for `COc1ccc(-c2nnn(CCc3nn[nH]n3)n2)cc1OC`, the figure is 95.5%; as for `CCCCC(=NCCO)C1=C(O)C(C(=O)OC)C(C)(C)CC1=O` (stereo not given), 89.5%. As for `COC1CCCCC1NS(=O)(=O)c1ccccc1` (stereo not given), the figure is 97.7%.

As for `Nc1c(N2CCCCC2)c(=O)[nH]c(=O)n1-c1ccccc1`, the viability was 109%. As for `O=C(CN1C(=O)CCSc2ccccc21)Nc1ccc2c(c1)OCO2`, the figure is 103%; as for `Cc1cc(C)c2oc(=O)cc(CN3CCOCC3)c2c1`, 91.4%; as for `OCc1nc2ccccc2n1CCCOc1ccccc1`, 103%. As for `CC(C)(C)c1ccc2c(c1)OCC(C(=O)O)O2` (stereo not given), the figure is 106%; as for `O=C1C2C3C=CC(C3=C3CCCCC3)C2C(=O)N1c1ccccc1` (stereo not given), 95.8%; as for `CCCN1C(=O)c2cc(C(=O)O)ccc2C1O` (stereo not given), 103%.
